Experiment [1] in a line: ATG_NF_kB_CIS: Attagene CIS-FACTORIAL HepG2 Assay for human Nuclear Factor Kappa B (NF-kB) (AID 2282991). As to conditions: HepG2 Attagene cis-factorial NF-kB reporter mRNA; actives raise or lower the signal. The gist of the method:
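Measures mRNA induction of an NF-kB-responsive cis-element reporter in HepG2 cells transfected with multiple reporter units, sampled 24 h post-dosing; quantified by fluorescence after RT-PCR and capillary electrophoresis, fitted for activation or inhibition against DMSO.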

The nature of experiment [2]: ATG_NRF2_ARE_CIS: Attagene CIS-FACTORIAL HepG2 Assay for human Nuclear Factor Erythroid 2 Related Factor 2 (NFR2) response to Antioxidant Response Elements (ARE) (AID 2282992). As to conditions: HepG2 Attagene ARE/NRF2 reporter, transcription factor activity; actives raise or lower the signal. In a few lines:
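Endogenous transcription factor activity read out as reporter transcript levels (RT-PCR plus capillary electrophoresis, fluorescence) in transiently transfected HepG2 cells. Measured at 24 h after dosing; gain or loss of signal fitted versus DMSO.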

The nature of experiment [3]: ATG_Oct_MLP_CIS: Attagene CIS-FACTORIAL HepG2 Assay for human Octamer-Binding Transcription Factor (Oct) (AID 2282993). As to conditions: HepG2 Attagene cis-factorial Oct reporter, mRNA; actives raise or lower the signal. In a few lines: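 Transient MRTU transfection of HepG2 → 24 h compound treatment → RNA isolation, reverse transcription, PCR → 6-FAM primer extension, HpaI digest → capillary electrophoresis. Activity fitted both directions against DMSO.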

Experiment [4] has as its target Cellular tumor antigen p53 (Homo sapiens) (UniProt P04637). The experiment is described as follows: ATG_p53_CIS: Attagene CIS-FACTORIAL HepG2 Assay for human p53 Transcription Factor (AID 2282994). The settings on record: HepG2 p53 cis-element reporter, Attagene mRNA; actives raise or lower the signal. In a few lines: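 Endogenous p53 activity read in transiently transfected HepG2 from a cis-element-driven reporter transcript after 24 h exposure. RNA reverse-transcribed, PCR-amplified, fluorescently labelled and sized by capillary electrophoresis; gain or loss fitted against DMSO baseline.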

A short description of experiment [5]: BSK_3C_TissueFactor: BioMAP Diversity Plus: 3C Assay for Tissue Factor Biomarker Activity (AID 2282997). The settings on record: BioMAP 3C HUVEC, tissue factor biomarker readout; actives raise or lower the signal. In a few lines: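 In this endothelial system, HUVEC are treated for 24 h and Tissue Factor is assessed by ELISA, normalised to DMSO.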
A short description of experiment [6]: BSK_3C_uPAR: BioMAP Diversity Plus: 3C Assay for Urokinase-type plasminogen activator receptor (uPAR) Biomarker Activity (AID 2282998). The settings on record: BioMAP 3C HUVEC, uPAR biomarker ELISA; actives raise or lower the signal. The gist of the method:
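ELISA readout of uPAR on human vascular endothelium (umbilical vein primary cells), taken 24 h after chemical dosing. Increases and decreases are both fitted relative to DMSO vehicle.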

Experiment [7] is described as follows: BSK_3C_VCAM1: BioMAP Diversity Plus: 3C Assay for Vascular cell adhesion molecule 1 (VCAM1) Biomarker Activity (AID 2282999). The settings on record: BioMAP 3C HUVEC, VCAM1 ELISA, cytokine-stimulated; actives raise or lower the signal. In a few lines:
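HUVEC primary cells, 24 h compound exposure; VCAM-1 by ELISA; gain/loss of signal fitted bidirectionally vs DMSO baseline.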

A short description of experiment [8]: BSK_4H_Eotaxin3: BioMAP Diversity Plus: 4H Assay for Eotaxin 3 Biomarker Activity (AID 2283000).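 For outcome: CCL26 protein level quantified by ELISA in parallel with SRB cytotoxicity check.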 As to conditions: primary human endothelial cells (HUVEC); actives raise or lower the signal. In a few lines: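 ELISA quantitation of CCL26 (Eotaxin-3) protein from chemically dosed human vascular endothelial cells at 24 h; increases and decreases both scored relative to DMSO-treated baseline.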

Experiment [9] addresses human Peroxisome Proliferator-activated Receptor alpha (PPARa), PPARA (gene 5465) (UniProt Q07869). As to the kind of experiment: ATG_PPARa_TRANS: Attagene TRANS-FACTORIAL HepG2 Assay for human Peroxisome Proliferator-activated Receptor alpha (PPARa) (AID 2283001; active = hit-call score of the fitted dose curve at least 0.9, where 1 is the maximum). In a few lines: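 Transient HepG2 transfection, GAL4-UAS reporters, NR-Gal4 chimeras; 24 h compound exposure. Readout: reporter transcripts by RT-PCR, 6-FAM primer extension, HpaI digest, capillary electrophoresis. Positive direction vs DMSO baseline.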

Read-out in experiment [10]: Intercellular Adhesion Molecule 1 (ICAM1), ICAM1 (gene 3383)
The experiment is described as follows: BSK_3C_ICAM1: BioMAP Diversity Plus: 3C Assay for Intercellular Adhesion Molecule 1 (ICAM1) Biomarker Activity (AID 2283003). The settings on record: primary human endothelial cells (HUVEC); actives raise or lower the signal. The gist of the method: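 ELISA read-out of ICAM-1; HUVEC (primary human), 3C system, 24 h post-dosing; bidirectional fit vs DMSO baseline.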

Experiment [11] has as its target human Retinoic Acid Receptor beta (RARb), RARB (gene 5915) (UniProt P10826). The experiment is described as follows: ATG_RARb_TRANS: Attagene TRANS-FACTORIAL HepG2 Assay for human Retinoic Acid Receptor beta (AID 2283004; active = hit-call score of the fitted dose curve at least 0.9, where 1 is the maximum). In a few lines:
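Fluorescent capillary-electrophoresis detection of GAL4-UAS reporter mRNA defines the endpoint, with induction over DMSO-treated wells scored as activity. Transiently transfected human hepatoma HepG2 cells expressing exogenous NR–Gal4 proteins are exposed to test chemicals for 24 h.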

The target in experiment [12] is Retinoic acid receptor alpha (Homo sapiens) (UniProt P10276). The experiment is described as follows: ATG_RARa_TRANS: Attagene TRANS-FACTORIAL HepG2 Assay for human Retinoic Acid Receptor alpha (RARa) (AID 2283005; active = hit-call score of the fitted dose curve at least 0.9, where 1 is the maximum). The gist of the method:
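HepG2 transiently transfected with multiplex GAL4-UAS reporter units including a human RARa–GAL4 chimera; 24 h compound exposure. Reporter mRNA quantified by RT-PCR, 6-FAM labeling and capillary electrophoresis; gain of signal versus DMSO.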

A short description of experiment [13]: BSK_3C_Proliferation: Cell Proliferation Assessment in the BioMAP Diversity Plus: 3C Assay (AID 2283006).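 For AC50: potency may reflect either rise or fall in cell number versus DMSO.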 As to conditions: primary human endothelial cells (HUVEC). The gist of the method:
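HUVEC, sub-confluent; 48 h chemical exposure; 10% TCA fix, 0.1% SRB stain, A560 total protein. Gain or loss of signal fitted both directions vs DMSO control.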

In experiment [14] the target is Nuclear receptor subfamily 1 group I member 2 (Homo sapiens) (UniProt O75469). As to the kind of experiment: ATG_PXR_TRANS: Attagene TRANS-FACTORIAL HepG2 Assay for human Pregnane X Receptor (PXR) (AID 2283008; active = hit-call score of the fitted dose curve at least 0.9, where 1 is the maximum). The gist of the method:
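Transactivation by exogenous PXR–GAL4 fusion measured as reporter transcript induction after 24 h compound treatment of transfected human HepG2 cells. Read-out via RT-PCR and capillary electrophoresis of labelled fragments, fitted upward relative to DMSO.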

Experiment [15] has as its target human Retinoic Acid Receptor gamma (RARg), RARG (gene 5916) (UniProt P13631). As to the kind of experiment: ATG_RARg_TRANS: Attagene TRANS-FACTORIAL HepG2 Assay for human Retinoic Acid Receptor gamma (RARg) (AID 2283009; active = hit-call score of the fitted dose curve at least 0.9, where 1 is the maximum). In a few lines: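 Readout: reporter transcript levels via RT-PCR, 6-FAM primer-extension labelling, HpaI digestion and capillary electrophoresis. Cells: HepG2 carrying transfected RARg-GAL4 chimera plus UAS reporter set. Dosing 24 h; DMSO negative control.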

In experiment [16] the target is human RAR-related Orphan Receptor gamma (RORg), RORC (gene 6097) (UniProt P51449). As to the kind of experiment: ATG_RORg_TRANS: Attagene TRANS-FACTORIAL HepG2 Assay for human RAR-related Orphan Receptor gamma (RORg) (AID 2283011; active = hit-call score of the fitted dose curve at least 0.9, where 1 is the maximum). The gist of the method:
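Chimeric RORg-Gal4 transactivation in transfected HepG2; 24 h exposure; RT-PCR/capillary electrophoresis readout of reporter mRNA, DMSO baseline.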

For experiment [17], the target named is human Peroxisome Proliferator-activated Receptor delta (PPARd), PPARD (gene 5467) (UniProt Q03181). The experiment is described as follows: ATG_PPARd_TRANS: Attagene TRANS-FACTORIAL HepG2 Assay for human Peroxisome Proliferator-activated Receptor delta (PPARd) (AID 2283002; active = hit-call score of the fitted dose curve at least 0.9, where 1 is the maximum). The gist of the method:
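HepG2 cells transiently transfected with GAL4-UAS multiplexed reporter units driven by exogenous chimeric NR-GAL4 proteins; 24 h compound exposure. Reporter mRNA measured by RT-PCR, 6-FAM primer extension, HpaI digestion and capillary electrophoresis; gain of signal fitted relative to DMSO.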

Experiment [18] concerns the target Peroxisome proliferator-activated receptor gamma (Homo sapiens) (UniProt P37231). As to the kind of experiment: ATG_PPARg_TRANS: Attagene TRANS-FACTORIAL HepG2 Assay for human Peroxisome Proliferator-activated Receptor-gamma (PPARg) (AID 2283007; active = hit-call score of the fitted dose curve at least 0.9, where 1 is the maximum). The gist of the method:
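Gain-of-signal endpoint relative to DMSO, derived from reporter mRNA levels quantified by RT-PCR and capillary electrophoresis. Cells were HepG2 transiently expressing a chimeric NR-Gal4 construct with GAL4-UAS reporters, exposed to chemicals for 24 h.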

For experiment [19], the target named is Retinoic acid receptor RXR-alpha (Homo sapiens) (UniProt P19793). As to the kind of experiment: ATG_RXRa_TRANS: Attagene TRANS-FACTORIAL HepG2 Assay for human Retinoid X Receptor alpha (RXRa) (AID 2283012; active = hit-call score of the fitted dose curve at least 0.9, where 1 is the maximum). The gist of the method: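 Read-out: fluorescent reporter-transcript fragments quantified by capillary electrophoresis after RT-PCR. Transiently transfected HepG2 cells carrying GAL4-UAS reporters and NR-GAL4 chimeras were exposed to chemical for 24 h; activity scored as increase over DMSO.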
Retinoic acid receptor RXR-alpha (Homo sapiens), sequence (P19793 whole entry, looked up, the tested form may be a part): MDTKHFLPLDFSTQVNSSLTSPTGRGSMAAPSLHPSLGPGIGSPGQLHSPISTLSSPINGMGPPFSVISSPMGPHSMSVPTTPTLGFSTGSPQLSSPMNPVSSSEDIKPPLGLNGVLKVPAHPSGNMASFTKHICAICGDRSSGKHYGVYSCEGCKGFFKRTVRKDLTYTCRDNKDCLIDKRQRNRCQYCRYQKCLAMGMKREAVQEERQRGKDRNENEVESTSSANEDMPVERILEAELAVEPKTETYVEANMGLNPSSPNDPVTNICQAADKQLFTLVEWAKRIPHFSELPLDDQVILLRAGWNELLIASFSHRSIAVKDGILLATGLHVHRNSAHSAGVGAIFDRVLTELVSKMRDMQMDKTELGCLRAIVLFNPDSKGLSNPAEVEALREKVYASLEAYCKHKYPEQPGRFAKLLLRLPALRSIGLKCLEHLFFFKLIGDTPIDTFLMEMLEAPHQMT

Experiment [20] has as its target human RAR-related Orphan Receptor beta (RORb), RORB (gene 6096) (UniProt Q92753). The experiment is described as follows: ATG_RORb_TRANS: Attagene TRANS-FACTORIAL HepG2 Assay for human RAR-related Orphan Receptor beta (RORb) (AID 2283010; active = hit-call score of the fitted dose curve at least 0.9, where 1 is the maximum). The gist of the method:
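HepG2, transient MRTU transfection (GAL4-UAS reporters, exogenous NR-Gal4 chimeras); 24 h compound exposure; total RNA → RT-PCR → 6-FAM primer extension → HpaI digest → CE fluorescence. Positive direction vs DMSO baseline.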

Results on seven compounds are retold here after PubChem BioAssay (EPA / NIEHS).

SMILES strings stand for the structures. Values joined by “and” are separate entries in the source; they are usually repeats but may differ in a detail not shown here. Identical values can stand only once. Results filed as inconclusive are left out. Active and inactive are the calls of the source. Rule for the calls, unless noted: active = hit-call score of the fitted dose curve at least 0.9, where 1 is the maximum; inactive = score below 0.9.

Peroxisome proliferator-activated receptor gamma (Homo sapiens), sequence (P37231 whole entry, looked up, the tested form may be a part): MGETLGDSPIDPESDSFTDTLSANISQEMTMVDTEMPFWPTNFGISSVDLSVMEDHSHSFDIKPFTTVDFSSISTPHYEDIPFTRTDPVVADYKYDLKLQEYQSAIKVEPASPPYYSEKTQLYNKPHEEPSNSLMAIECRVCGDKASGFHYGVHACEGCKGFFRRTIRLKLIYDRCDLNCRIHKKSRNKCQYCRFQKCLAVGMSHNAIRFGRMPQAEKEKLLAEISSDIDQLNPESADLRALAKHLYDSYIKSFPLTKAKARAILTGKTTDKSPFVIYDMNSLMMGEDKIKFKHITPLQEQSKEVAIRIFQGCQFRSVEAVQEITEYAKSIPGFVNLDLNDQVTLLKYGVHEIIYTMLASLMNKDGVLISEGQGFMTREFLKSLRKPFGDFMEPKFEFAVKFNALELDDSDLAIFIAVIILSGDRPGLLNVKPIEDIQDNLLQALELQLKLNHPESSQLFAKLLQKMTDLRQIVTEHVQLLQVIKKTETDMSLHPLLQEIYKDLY
human Peroxisome Proliferator-activated Receptor delta (PPARd), PPARD (gene 5467), sequence (Q03181 whole entry, looked up, the tested form may be a part): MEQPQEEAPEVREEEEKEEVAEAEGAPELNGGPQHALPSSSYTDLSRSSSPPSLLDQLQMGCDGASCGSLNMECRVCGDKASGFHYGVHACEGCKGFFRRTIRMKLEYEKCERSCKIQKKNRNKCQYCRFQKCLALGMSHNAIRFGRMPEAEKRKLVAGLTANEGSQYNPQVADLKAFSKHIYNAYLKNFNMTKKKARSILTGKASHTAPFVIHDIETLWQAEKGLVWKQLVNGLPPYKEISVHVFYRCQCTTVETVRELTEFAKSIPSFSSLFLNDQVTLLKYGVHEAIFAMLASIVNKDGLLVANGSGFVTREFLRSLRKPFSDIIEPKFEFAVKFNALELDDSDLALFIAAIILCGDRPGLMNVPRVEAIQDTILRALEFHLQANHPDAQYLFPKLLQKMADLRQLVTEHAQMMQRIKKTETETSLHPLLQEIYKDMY
Nuclear receptor subfamily 1 group I member 2 (Homo sapiens), sequence (O75469 whole entry, looked up, the tested form may be a part): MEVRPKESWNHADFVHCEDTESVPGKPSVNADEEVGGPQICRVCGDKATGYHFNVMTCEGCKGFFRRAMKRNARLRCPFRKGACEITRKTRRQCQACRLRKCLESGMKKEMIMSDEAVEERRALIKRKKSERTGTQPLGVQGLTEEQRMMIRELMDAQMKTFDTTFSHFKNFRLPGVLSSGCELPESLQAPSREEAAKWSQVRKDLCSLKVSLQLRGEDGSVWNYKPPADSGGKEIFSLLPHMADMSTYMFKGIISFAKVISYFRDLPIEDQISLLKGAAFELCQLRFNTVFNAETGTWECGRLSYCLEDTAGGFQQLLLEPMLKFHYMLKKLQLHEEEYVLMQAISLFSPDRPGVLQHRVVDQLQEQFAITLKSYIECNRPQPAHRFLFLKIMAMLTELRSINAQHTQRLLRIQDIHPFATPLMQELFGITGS
human RAR-related Orphan Receptor gamma (RORg), RORC (gene 6097), sequence (P51449 whole entry, looked up, the tested form may be a part): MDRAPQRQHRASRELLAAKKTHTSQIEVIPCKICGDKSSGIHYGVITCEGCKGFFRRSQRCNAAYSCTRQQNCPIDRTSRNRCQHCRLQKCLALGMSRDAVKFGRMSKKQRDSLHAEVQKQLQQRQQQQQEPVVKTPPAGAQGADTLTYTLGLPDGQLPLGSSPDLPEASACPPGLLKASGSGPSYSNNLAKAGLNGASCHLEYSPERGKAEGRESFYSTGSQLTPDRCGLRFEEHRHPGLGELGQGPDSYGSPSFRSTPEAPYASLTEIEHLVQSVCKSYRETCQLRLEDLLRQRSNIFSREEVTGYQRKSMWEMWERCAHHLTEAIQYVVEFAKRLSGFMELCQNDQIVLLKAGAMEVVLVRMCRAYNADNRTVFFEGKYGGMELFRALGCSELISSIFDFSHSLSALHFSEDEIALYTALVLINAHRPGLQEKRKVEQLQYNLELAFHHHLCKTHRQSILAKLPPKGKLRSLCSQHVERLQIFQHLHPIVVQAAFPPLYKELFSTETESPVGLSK
human Peroxisome Proliferator-activated Receptor alpha (PPARa), PPARA (gene 5465), sequence (Q07869 whole entry, looked up, the tested form may be a part): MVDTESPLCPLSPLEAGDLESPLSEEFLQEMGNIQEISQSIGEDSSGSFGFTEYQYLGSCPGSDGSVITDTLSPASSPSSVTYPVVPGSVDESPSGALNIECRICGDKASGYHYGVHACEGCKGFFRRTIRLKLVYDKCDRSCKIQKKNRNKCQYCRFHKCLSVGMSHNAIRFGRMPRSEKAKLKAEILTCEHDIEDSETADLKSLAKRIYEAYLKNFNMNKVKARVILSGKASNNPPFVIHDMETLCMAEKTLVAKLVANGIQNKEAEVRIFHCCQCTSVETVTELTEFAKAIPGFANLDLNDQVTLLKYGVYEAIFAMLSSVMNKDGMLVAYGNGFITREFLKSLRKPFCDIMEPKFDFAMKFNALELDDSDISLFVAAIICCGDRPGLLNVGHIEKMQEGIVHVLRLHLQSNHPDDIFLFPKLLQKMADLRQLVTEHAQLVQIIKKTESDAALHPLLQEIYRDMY
Cellular tumor antigen p53 (Homo sapiens), sequence (P04637 whole entry, looked up): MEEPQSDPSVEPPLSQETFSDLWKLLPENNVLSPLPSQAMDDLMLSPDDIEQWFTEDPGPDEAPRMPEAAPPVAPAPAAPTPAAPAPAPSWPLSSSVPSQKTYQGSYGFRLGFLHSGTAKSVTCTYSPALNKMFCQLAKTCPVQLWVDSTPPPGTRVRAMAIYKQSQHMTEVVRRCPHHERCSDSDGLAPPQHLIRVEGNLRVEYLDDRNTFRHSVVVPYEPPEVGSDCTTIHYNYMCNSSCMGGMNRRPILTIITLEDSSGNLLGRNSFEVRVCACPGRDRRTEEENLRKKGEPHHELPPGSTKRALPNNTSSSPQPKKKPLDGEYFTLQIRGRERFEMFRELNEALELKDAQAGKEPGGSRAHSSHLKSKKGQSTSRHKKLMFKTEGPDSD
human RAR-related Orphan Receptor beta (RORb), RORB (gene 6096), sequence (Q92753 whole entry, looked up, the tested form may be a part): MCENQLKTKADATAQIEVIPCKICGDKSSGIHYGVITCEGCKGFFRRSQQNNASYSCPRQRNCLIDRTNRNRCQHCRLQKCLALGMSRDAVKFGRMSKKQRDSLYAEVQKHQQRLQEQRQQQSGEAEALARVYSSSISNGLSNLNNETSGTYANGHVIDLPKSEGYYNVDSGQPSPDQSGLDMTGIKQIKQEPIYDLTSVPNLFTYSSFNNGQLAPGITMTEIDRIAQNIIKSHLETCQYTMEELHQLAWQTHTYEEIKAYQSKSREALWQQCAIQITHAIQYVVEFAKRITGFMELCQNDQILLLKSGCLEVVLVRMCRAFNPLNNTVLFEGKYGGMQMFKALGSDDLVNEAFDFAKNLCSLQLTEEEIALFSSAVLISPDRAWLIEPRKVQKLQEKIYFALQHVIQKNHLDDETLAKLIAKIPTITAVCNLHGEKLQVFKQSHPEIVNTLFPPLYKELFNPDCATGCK
human Retinoic Acid Receptor beta (RARb), RARB (gene 5915), sequence (P10826 whole entry, looked up, the tested form may be a part): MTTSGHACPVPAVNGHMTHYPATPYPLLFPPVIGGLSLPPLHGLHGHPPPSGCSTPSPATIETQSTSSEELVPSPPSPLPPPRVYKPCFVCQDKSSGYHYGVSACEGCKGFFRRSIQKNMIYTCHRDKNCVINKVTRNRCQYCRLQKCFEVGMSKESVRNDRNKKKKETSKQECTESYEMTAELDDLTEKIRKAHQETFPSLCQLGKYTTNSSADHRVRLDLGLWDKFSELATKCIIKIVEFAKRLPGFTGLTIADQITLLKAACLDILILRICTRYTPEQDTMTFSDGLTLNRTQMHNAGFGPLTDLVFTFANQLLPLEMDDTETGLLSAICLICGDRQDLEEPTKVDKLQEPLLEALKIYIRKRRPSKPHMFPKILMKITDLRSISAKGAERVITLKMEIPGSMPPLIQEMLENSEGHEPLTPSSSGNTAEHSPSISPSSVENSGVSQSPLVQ
human Retinoic Acid Receptor gamma (RARg), RARG (gene 5916), sequence (P13631 whole entry, looked up, the tested form may be a part): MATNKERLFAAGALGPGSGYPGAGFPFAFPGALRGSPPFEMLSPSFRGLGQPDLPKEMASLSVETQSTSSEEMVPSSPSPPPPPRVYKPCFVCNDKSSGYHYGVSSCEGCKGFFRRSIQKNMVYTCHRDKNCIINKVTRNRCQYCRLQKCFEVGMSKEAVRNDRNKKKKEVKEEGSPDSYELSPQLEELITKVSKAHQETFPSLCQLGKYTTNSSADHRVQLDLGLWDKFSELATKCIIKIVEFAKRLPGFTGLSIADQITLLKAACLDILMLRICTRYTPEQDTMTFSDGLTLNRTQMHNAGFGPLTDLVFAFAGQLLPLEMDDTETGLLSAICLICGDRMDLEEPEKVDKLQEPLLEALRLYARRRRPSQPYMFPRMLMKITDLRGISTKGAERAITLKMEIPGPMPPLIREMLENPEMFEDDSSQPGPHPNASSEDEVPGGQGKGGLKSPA

With `C[C@]12CC[C@@H](O)C[C@@H]1CC[C@@H]1[C@@H]2CC[C@]2(C)C(=O)CC[C@@H]12`, the compound was classed as inactive in experiment [1], in [2], in experiment [3], in [4], in experiment [5] and in [6]. In addition, the outcome in experiment [7], in [8], in [9], in [10], in experiment [11] and in experiment [12] was inactive. Also, the outcome in experiment [13], in [14], in [15] and in experiment [16] was inactive.
As to `CC1(C)[C@H](C(=O)O[C@H](C#N)c2cccc(Oc3ccccc3)c2)[C@@H]1/C=C(\Cl)C(F)(F)F`, the call in experiment [1], in experiment [2], in experiment [3], in experiment [4], in [5] and in [6] was inactive. The outcome in experiment [7], in [8], in [17], in [10], in experiment [13] and in experiment [16] was inactive. Also, the compound was classed as inactive in experiment [19]. For the same compound, the half-maximal activity concentration (AC50) in experiment [18] is 5.86 µM (active) and 4.64 µM (active); in experiment [14] it was 152 nM (active) and 288 nM (active).
As for `O=C1C=CC(=O)c2ccccc21`, the compound was classed as inactive in experiment [1], in experiment [3], in [4], in experiment [14], in experiment [20] and in experiment [16]. Further, in [19], the outcome was inactive. Also, the concentration at half-maximal activity (AC50) in experiment [2] was 2.23 µM (active); in experiment [5] it was 1.93 µM (active); in experiment [6], 1.7 µM (active); in experiment [7] it was 3.48 µM (active); in experiment [8] it was 2.17 µM (active); in experiment [10], 5.9 µM (active). Further, the concentration at half-maximal activity (AC50) in experiment [13] was 0.46 µM (active); in experiment [18], 5.98 µM (active).
With `COCCl`, the call in [1], in [2], in experiment [3], in experiment [4], in experiment [9] and in experiment [17] was inactive. For the same compound, the outcome in experiment [11], in experiment [18], in experiment [14], in [16] and in experiment [19] was inactive.
In the case of `O=S(=O)(c1ccc(Cl)cc1)c1cc(Cl)c(Cl)cc1Cl`, the compound was classed as inactive in experiment [1], in experiment [3], in [4], in experiment [5], in [7] and in [8]. Moreover, the call in experiment [17], in experiment [10] and in experiment [19] was inactive. For the same compound, the concentration at half-maximal activity (AC50) is 10.4 µM (active) in experiment [2]; 6.4 µM (active) in experiment [6]; 5.2 µM (active) in experiment [13]; 7.66 µM (active) in [18]; 1.25 µM (active) in [14].
As for `CCC(C)(C#N)N=NC(C)(C#N)CC` (configuration not stated), the compound was classed as inactive in experiment [1], in experiment [2], in [3], in experiment [4], in [5] and in [6]. The result in [7], in experiment [8], in experiment [9], in experiment [10], in experiment [13] and in experiment [18] was inactive. Moreover, the compound was classed as inactive in [14], in [20], in [16] and in [19].
With `CCN(CC)C(=O)C(Cl)=C(C)OP(=O)(OC)OC`, the outcome in [1], in [3], in experiment [4], in [5], in experiment [6] and in experiment [7] was inactive. The outcome in experiment [8], in experiment [9], in experiment [17], in [10], in experiment [13] and in experiment [18] was inactive. The result in experiment [14] and in [16] was inactive. In addition, the AC50 in experiment [2] is 38.6 µM (active).
